A selection: hits, their analogues and other compounds. The true share with any hit is near 2.4%.
Anthrax LT inh = blocks cellular internalization of anthrax lethal toxin. Cells, anthrax lethal toxin internalization, FRET ratio (460/530). actives 0.67% (n = 70,000). AID 912. Potency, µM (series often up to 40 µM), without a hit: at the top dose activity change, negative = inhibition, hits mostly inhibitors; further: on the % scale 0 is the no-effect control and ±100 the full control effect; nearly all actives have a fitted effect of over 50% in size
AmpC nodet inh = AmpC beta-lactamase inhibition, detergent-free assay. Potency, µM (titrated, usually from 28.7 µM), inactives show at the highest dose activity change, negative = inhibition. P00811. AmpC nitrocefin hydrolysis, absorbance 480 nm, no detergent. AID 585. actives 1.8% (n = 71,000); further: % of control where 0% means no effect
Target sequence (P00811 whole entry, looked up): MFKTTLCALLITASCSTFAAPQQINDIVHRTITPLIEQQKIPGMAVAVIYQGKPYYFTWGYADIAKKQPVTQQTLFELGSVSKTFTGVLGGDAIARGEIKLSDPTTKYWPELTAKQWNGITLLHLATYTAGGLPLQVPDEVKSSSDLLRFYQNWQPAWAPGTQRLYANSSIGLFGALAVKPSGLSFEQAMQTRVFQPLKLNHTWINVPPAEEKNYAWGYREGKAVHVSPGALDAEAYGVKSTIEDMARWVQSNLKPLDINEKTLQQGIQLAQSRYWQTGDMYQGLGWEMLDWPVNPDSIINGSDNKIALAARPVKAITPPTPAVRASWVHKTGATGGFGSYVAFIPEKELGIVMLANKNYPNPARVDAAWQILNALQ
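Enzyme, pH 7.0 phosphate. Compound titrations were pre-incubated with AmpC for 15 min at room temperature before nitrocefin (stock 800 uM) addition; product formation was recorded at 480 nm every 20 s for 4 min.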
AmpC det inh = AmpC beta-lactamase inhibition, detergent assay; purified AmpC, nitrocefin hydrolysis with detergent; Potency, µM (top dose mostly 28.7 µM), inactives show at the top dose activity change, negative = inhibition; actives 0.09% (n = 71,000); AID 584; active means well fitted curve in the direction sought with a large enough effect; inconclusive means small, poorly fitted or top-dose-only effect; further: on the % scale 0 is the no-effect control and ±100 the full control effect
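E. coli AmpC (5.3 nM) in 20 mM phosphate pH 7.0 with 0.01% Triton X-100, preincubated 15 min RT with compound; nitrocefin (2 uL of 800 uM stock) hydrolysis followed by 480 nm absorbance every 20 s over 4 min.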
SmPrx2 inh = inhibitors of Schistosoma mansoni peroxiredoxin 2; Potency, µM; S. mansoni Prx2 activity coupled to TGR/GSH (TGR is thioredoxin glutathione reductase), NADPH fluorescence loss, qHTS; AID 448; actives 0.07% (n = 65,000)
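Activity is read as the drop in NADPH fluorescence (365/450 nm), recorded every 30 sec for 8 min after H2O2 addition. Prx2 is coupled to TGR-driven NADPH oxidation through glutathione, in phosphate buffer pH 7.4.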
The depositor's hits bear a star; [ ] = remark or other dose. Unless noted, the call rests on the fitted dose curve. Potency means the concentration at half of the fitted maximal effect.

Results for CC(=O)Nc1cccc(NC(=O)CSc2nnnn2Cc2ccccc2)c1 ?
Anthrax LT inh: -12.0%; AmpC nodet inh: -6.3%; AmpC det inh: -1.4%; SmPrx2 inh: >57

What do the screens show for `COc1cccc(-n2c(Cc3cc(=O)[nH]c(=O)[nH]3)nnc2SCC(=O)N2CCC(C)CC2)c1`?
Anthrax LT inh: 14.0%; AmpC nodet inh: 8.0%; AmpC det inh: -0.6%; SmPrx2 inh: >57

How did O=c1nc2s/c(=C\c3ccco3)c(=O)n2nc1Cc1ccc(F)cc1 do in these assays?
Anthrax LT inh: -14.6%; AmpC nodet inh: 10µM*[single pt active]; AmpC det inh: -4.9%; SmPrx2 inh: >57

How did CC(=O)NCCNc1ncnc2ccc(-c3ccoc3)cc12 do in these assays?
Anthrax LT inh: -2.3%; AmpC nodet inh: 27.8%; AmpC det inh: 13.6%; SmPrx2 inh: >57

Results for Cc1cc[c]([Sb]2[O][C@H]([C@H](O)[C@H](O)C(=O)O)[C@@H](CO)[O]2)cc1 ?
Anthrax LT inh: -2.0%[8 µM]; AmpC nodet inh: -4.7%[5.75 µM]; AmpC det inh: -1.4%[5.75 µM]; SmPrx2 inh: >57

Results for C[C@H](Br)C(=O)Nc1ccc(C(=O)O)c(O)c1 ?
Anthrax LT inh: 0.0%[8 µM]; AmpC nodet inh: -14.5%[5.75 µM]; AmpC det inh: -1.1%[5.75 µM]; SmPrx2 inh: >57

What do the screens show for `CCc1ccc(N2CC34C=CC(O3)C(C(=O)OC(C)C)C4C2=O)cc1` (stereo unspecified)?
Anthrax LT inh: 17.5%; AmpC nodet inh: 3.16µM*[single pt active]; AmpC det inh: 6.4%; SmPrx2 inh: >57

How did CCCCOC(=O)C1[C@H]2C(=O)N(CCc3ccccc3)C[C@]23C=C[C@H]1O3 (stereo partly specified) do in these assays?
Anthrax LT inh: 12.2%; AmpC nodet inh: 17.1%; AmpC det inh: -1.0%; SmPrx2 inh: >57

What do the screens show for `CN(C)Cc1cc(O)c(O)c(CN(C)C)c1`?
Anthrax LT inh: -4.7%[8 µM]; AmpC nodet inh: -2.1%[5.75 µM]; AmpC det inh: -6.5%[5.75 µM]; SmPrx2 inh: >57

What do the screens show for `O=C(COc1ccc2ccccc2c1Br)N1CCN(c2ccccn2)CC1`?
Anthrax LT inh: 12.6µM*; AmpC nodet inh: 64.3%; AmpC det inh: -0.3%; SmPrx2 inh: >57

Results for OCCSCc1cc(Cl)cc(Cl)c1O ?
Anthrax LT inh: 0.0%[8 µM]; AmpC nodet inh: -10.4%[5.75 µM]; AmpC det inh: -0.6%[5.75 µM]; SmPrx2 inh: >57

Results for COc1ccc(-c2nc3cnc(N(C)C)nc3n(C)c2=O)cc1 ?
Anthrax LT inh: inconclusive; AmpC nodet inh: -6.2%; AmpC det inh: -0.9%; SmPrx2 inh: >57

Results for CCOC(=O)c1c(C)n(C)c2ccc(OCC(O)Cn3nc(C)c(Br)c3C)cc12 (stereo unspecified) ?
Anthrax LT inh: 10µM*; AmpC nodet inh: 110.4%; AmpC det inh: 1.0%; SmPrx2 inh: >57

Results for O=C(O)c1cc[c]([Hg][S]c2ncnc3nc[nH]c23)cc1 ?
Anthrax LT inh: -4.7%[8 µM]; AmpC nodet inh: -2.2%[5.75 µM]; AmpC det inh: -7.2%[5.75 µM]; SmPrx2 inh: 0.861*

What do the screens show for `CCc1ccccc1N1CC23C=CC(O2)C(C(=O)OCC(C)C)C3C1=O` (stereo unspecified)?
Anthrax LT inh: 9.1%; AmpC nodet inh: 40.9%; AmpC det inh: 8.3%; SmPrx2 inh: >57

Results for O=C(CC1Sc2ncnn2C1=O)Nc1ccc(Br)cc1 (stereo unspecified) ?
Anthrax LT inh: inconclusive; AmpC nodet inh: 5.01µM*; AmpC det inh: 10.7%; SmPrx2 inh: >57

How did COc1cccc(-n2c(Cc3cc(=O)[nH]c(=O)[nH]3)nnc2SCC(=O)N2CCCC2)c1 do in these assays?
Anthrax LT inh: 0.9%; AmpC nodet inh: -7.7%; AmpC det inh: 16.6%; SmPrx2 inh: >57

Results for OC(COc1ccc(Cl)cc1)CN1CCCCC1 (stereo unspecified) ?
Anthrax LT inh: -16.8%; AmpC nodet inh: -1.9%; AmpC det inh: 1.0%; SmPrx2 inh: >57

What do the screens show for `CCOC(=O)C1CCCN(C(=O)Cn2nc(Cc3cccnc3)c3ccccc3c2=O)C1` (stereo unspecified)?
Anthrax LT inh: 2.0%; AmpC nodet inh: 3.16µM*[single pt active]; AmpC det inh: 12.1%; SmPrx2 inh: >57

Results for Cc1ccc(S(=O)(=O)NCCn2c(C)cc3ccccc32)cc1 ?
Anthrax LT inh: -8.8%; AmpC nodet inh: 15.8µM*[single pt active]; AmpC det inh: -3.5%; SmPrx2 inh: >57

What do the screens show for `COc1ccccc1CN(Cc1cc2c(C)ccc(C)c2[nH]c1=O)Cc1nnnn1Cc1ccco1`?
Anthrax LT inh: 15.8µM*; AmpC nodet inh: 57.8%; AmpC det inh: -2.8%; SmPrx2 inh: >57

Bioassay records from PubChem BioAssay.
